Results reported in PubChem BioAssay (NCI).
This is part of a sample that, as a whole, favours compounds with a hit. Of some 79,000 tested, about 15% had one in any assay. Unmarked numbers belong to inactive results. The source made the active and inactive calls. No stated cut-off is given here; in the data, active means growth inhibition above about 70%; inactive means the rest.

Tests used:
[1] = NCI Yeast Anticancer Drug Screen. Data for the rad50 strain (AID 155);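 further: 0% = growth of vehicle-only cultures of the same strain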; details: S. cerevisiae rad50 strain growth inhibition, hits give high values
Method in brief: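 Compounds were tested on a yeast strain with an engineered DNA damage repair alteration; the reported value is growth inhibition normalised to vehicle treatment.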

[2] = NCI Yeast Anticancer Drug Screen. Data for the mec2-1 strain (AID 157); details: S. cerevisiae mec2-1 strain, hits give high values
Method in brief: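 Yeast mec2-1 mutant treated with compound. Readout: growth inhibition vs vehicle controls.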

[3] = NCI Yeast Anticancer Drug Screen. Data for the sgs1 mgt1 strain (AID 161);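 further: 0% = growth of cultures given vehicle only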; details: S. cerevisiae sgs1 mgt1 strain, hits give high values
Method in brief: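 Genetically altered yeast, compound exposure, growth inhibition relative to vehicle.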

[4] = NCI Yeast Anticancer Drug Screen. Data for the cln2 rad14 strain (AID 165);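 further: 0% = growth equal to vehicle treated cultures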; details: S. cerevisiae cln2 rad14 strain, hits give high values
Method in brief: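 cln2 rad14 yeast strain; compound exposure; growth inhibition read vs vehicle controls.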

[5] = NCI Yeast Anticancer Drug Screen. Data for the bub3 strain (AID 167); details: S. cerevisiae bub3 mutant strain, hits give high values
Method in brief: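 Growth of a checkpoint-deficient yeast mutant is measured after compound exposure. Values represent inhibition relative to vehicle.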

[6] = NCI Yeast Anticancer Drug Screen. Data for the mlh1 rad18 strain (AID 175); details: S. cerevisiae mlh1 rad18 strain growth inhibition, hits give high values
Method in brief: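 Yeast w/ defined DNA-repair lesions; compound exposure; growth vs vehicle controls → % inhibition.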

[7] = at 5.0 µM (retest, dose inferred, filed as 0.5)
[8] = at 50.0 µM (retest, dose inferred, filed as 5.0)

SMILES	growth inhibition [1, 7]	growth inhibition [1, 8]	growth inhibition ([1]; at 50.0 µM)	growth inhibition [2, 7]	growth inhibition [2, 8]	growth inhibition ([2]; at 50.0 µM)	growth inhibition [3, 7]	growth inhibition [3, 8]	growth inhibition ([3]; at 50.0 µM)	growth inhibition [4, 7]	growth inhibition [4, 8]	growth inhibition ([4]; at 50.0 µM)	growth inhibition [5, 7]	growth inhibition [5, 8]	growth inhibition ([5]; at 50.0 µM)	growth inhibition [6, 7]	growth inhibition [6, 8]	growth inhibition ([6]; at 50.0 µM)
CC1(C)OC2C(COC(c3ccccc3)(c3ccccc3)c3ccccc3)OC(c3c[nH]c4c(N)ncnc34)C2O1 (configuration not stated)	9%	99% (active)	98.9% (active)	40%	99% (active)	99.1% (active)	-6%	99% (active)	99.2% (active)	-20%	99% (active)	97.7% (active)	10%	99% (active)	98.8% (active)	25%	99% (active)	98.7% (active)
Nc1cccc2cccc([N+](=O)[O-])c12	-142%	-39%	10.8%	-47%	-40%	11.4%	-52%	1%	16%	-63%	-10%	62%	-74%	-86%	-19.9%	-130%	-68%	21.4%
Nc1nc2ncc(CNc3ccc(C(=O)NC(CCC(=O)NC(CCC(=O)NC(CCC(=O)NC(CCC(=O)NC(CCC(=O)O)C(=O)O)C(=O)O)C(=O)O)C(=O)O)C(=O)O)cc3)nc2c(=O)[nH]1 (configuration not stated)	-19%	-9%	25.2%	0%	-6%	18.3%	0%	-12%	24.6%	12%	1%	47%	-5%	-2%	-19.5%	10%	20%	8.35%
CCOC(=O)C1=NN(c2ccccc2)C(=O)/C1=C\N1C(=O)/C(=C/c2cccc(O)c2)SC1=S	-9%	11%	6.8%	-16%	17%	1.9%	-2%	9%	3.45%	-13%	-13%	60.5%	4%	12%	3.45%	0%	10%	-4.9%
COc1ccc2nc3cc(Cl)ccc3c(NCCCCCN3CCCCC3)c2c1	-3%	70% (active)	77.6% (active)	-3%	31%	39%	-7%	26%	47.1%	1%	45%	63%	-4%	4%	59.4%	0%	47%	59.9%
CCCCCCCCC(=O)OCCCC(CCC(CCC1CCCO1)OC(=O)CCCCCCCC)OC(=O)CCCCCCCC (configuration not stated)	-19%	10%	82.3% (active)	3%	12%	37%	-12%	33%	42.4%	-17%	31%	14.3%	-7%	12%	29.8%	-2%	23%	62.4%
O=C(CCc1ccccc1)ON1C(=S)NC(c2ccccc2)(c2ccccc2)C1=S	14%	42%	29.7%	0%	22%	55.7%	-11%	64%	63.3%	16%	59%	70.2% (active)	0%	47%	79.2% (active)	13%	61%	72.4% (active)
CCCCCCCCCCCC[n+]1ccccc1 (tested in a mixture with another compound)	34%	96% (active)	99.1% (active)	91% (active)	96% (active)	99.1% (active)	31%	97% (active)	99.1% (active)	18%	94% (active)	98.5% (active)	88% (active)	96% (active)	99.2% (active)	21%	95% (active)	99% (active)
C=C(C(N)=O)C(N)C(=O)O (configuration not stated)	-5%	9%	-20.1%	6%	-2%	9.85%	-1%	0%	13.1%	9%	2%	-7.4%	-16%	-2%	40.5%	11%	32%	7.45%
